The structures appear in SMILES notation. Activity calls are given as the source filed them.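 How the source made its calls: active means compounds whose fitted half-maximal concentration is at most twice the top tested dose; inconclusive means flat curve with 30 to 70% signal loss, or poor fit; inactive means flat, opposite-direction or too weak compounds.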

This test in a line: EF1alpha-driven Renilla reporter with control 3'UTR suppression – Clone20-Shn3RL cells, dual-Glo, dry powder, counter-screen for Shn3 3'UTR targeting project, dose response (AID 720716). As to conditions: Renilla luciferase control reporter, 24 h; series mostly up to 35 µM; activity change, negative = inhibition: at the top concentration. On the technique in general: Counterscreens check selectivity or assay interference.
Consider `COc1ccc(Nc2nc(N3CCCCC3)c3ccccc3n2)cc1`, for which the “activity change, negative = inhibition” value is 0% (inactive). With `CCCOc1ccccc1C1CC(=O)Nc2cc3c(cc21)OCO3` (configuration not stated), the “activity change, negative = inhibition” value was -33.3% (inactive).

Consider `CCOC(=O)C1(Cc2ccc(Cl)cc2)CCN(C(C)Cc2ccc(O)c(OC)c2)CC1` (configuration not stated), for which the “activity change, negative = inhibition” value was -20% (inactive).

With `CN(C)c1nc(-c2ccccn2)nnc1-c1ccccc1`, the “activity change, negative = inhibition” value is 20% (inactive). Consider `COc1ccc(NS(=O)(=O)c2ccc(C(=O)N3CCCCCC3)cc2)cc1`, for which the “activity change, negative = inhibition” value is -26.7% (inactive).

Turning to `CN(C(=O)COc1ccccc1C(=O)NCCOc1ccccc1)c1ccccc1`, the “activity change, negative = inhibition” value is -12.5% (inactive). `CC(C)(C)NC(=O)CSc1nc2ccc(NC(=O)CSc3nnnn3Cc3ccccc3)cc2s1`: the “activity change, negative = inhibition” value was 0% (inactive). As to `O=C1CSc2ccc(C(=O)Nc3cccc(S(=O)(=O)Nc4ccc(Br)cc4)c3)cc2N1`, the “activity change, negative = inhibition” value was 0% (inactive). `CC(C)[C@H](NC(=O)OC(C)(C)C)c1nnc(S(=O)(=O)Cc2c(F)cccc2Cl)o1`: the “activity change, negative = inhibition” value was -25% (inactive). On to `Nc1nonc1C(=O)NCCNCc1cc(Br)ccc1OCc1ccc(F)cc1`, for which the “activity change, negative = inhibition” value is -22.5% (inactive).

Turning to `CN(CC(=O)Nc1cccc(S(=O)(=O)N2CCOCC2)c1)CC(=O)Nc1ccc(Cl)c(C(F)(F)F)c1`, the “activity change, negative = inhibition” value is 0% (inactive).

For `O=C(c1nnsc1S(=O)c1ccc(Cl)cc1)N1CCOCC1` (configuration not stated), the “activity change, negative = inhibition” value was -12.5% (inactive).

Regarding `O=c1c2ccccc2nc2n1C(CSCc1ccc(Cl)cc1Cl)CS2` (configuration not stated), the “activity change, negative = inhibition” value is -12.5% (inactive). To `Cc1cc2c(cc(C(=O)N3CCC(C(=O)NC4CCCC4)CC3)n2Cc2c(F)cccc2Cl)o1` belongs 10% (inactive).

Regarding `COc1cc2ncnc(N[C@H](C)c3ccccc3)c2cc1OC`, the “activity change, negative = inhibition” value was -22.5% (inactive).

In the case of `Cc1cc(N2CCCC2=O)cc(C)c1S(=O)(=O)NCCOc1ccc(C(C)(C)C)cc1`, the “activity change, negative = inhibition” value is 0% (inactive). On to `CCOC(=O)C1CCN(C(=O)c2ccc(OCC(=O)Nc3cccc(C(F)(F)F)c3)c(OC)c2)CC1`, for which the “activity change, negative = inhibition” value is -12.5% (inactive). Take `COc1ccc2c(c1)c(CC(=O)Nc1cc(C)ccc1C)c(C)n2C(=O)c1ccc(Cl)cc1`: the “activity change, negative = inhibition” value was 16.7% (inactive). Regarding `CCCc1nnc(NC(=O)c2nc(S(=O)(=O)Cc3ccc(C)cc3)ncc2Cl)s1`, the “activity change, negative = inhibition” value is -25% (inactive). Regarding `CC(=O)Nc1cccc(NC(=O)CSc2ncc(-c3ccc(Cl)cc3)n2Cc2ccco2)c1`, the “activity change, negative = inhibition” value is 0% (inactive). Regarding `COc1ccccc1N1CCN(c2ncc(C(=O)N3CCN(c4cccc(Cl)c4)CC3)c3ccccc23)CC1`, the “activity change, negative = inhibition” value is 20% (inactive). As to `Fc1ccc(-n2nnnc2-c2cnc(-c3cccs3)nc2C(F)(F)F)cc1`, the “activity change, negative = inhibition” value was -12.5% (inactive).

As for `CC(=O)N1CCN(C(=O)CCc2cc(C(C)(C)C)c(O)c(C(C)(C)C)c2)CC1`, the “activity change, negative = inhibition” value was 0% (inactive).

In the case of `CCOC(=O)c1ccc(NC(=O)Cn2ncc(Cl)c(Cl)c2=O)cc1`, the “activity change, negative = inhibition” value is 0% (inactive). Consider `COc1ccc(NC(=O)c2nc(S(=O)(=O)Cc3cccc(C)c3)ncc2Cl)c(OC)c1`, for which the “activity change, negative = inhibition” value was 0% (inactive). In the case of `COc1cc(CN2CCc3ccccc3C2)ccc1O`, the “activity change, negative = inhibition” value is -29.2% (inactive). Take `Cc1ccc2cc(CN(CC3CCCO3)C(=O)NC3CCCCC3)c(=O)[nH]c2c1C` (configuration not stated): the “activity change, negative = inhibition” value is 0% (inactive).

Source of the values: PubChem BioAssay AID720716 (Broad Institute, 2013).
